Laboratory results taken from the supplement of paper PMC4840960.

system: E18 rat cortical neuron-glia co-culture; test: myelination (MBP fiber length per Olig2+ nucleus), % of 1 µM DAPT response (DMSO = 0) (% of DAPT); higher = more myelination, active = 50 or more; conditions: 5 µM; treatment time: 8 days (DIV5-DIV13)
Method in brief: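 Myelination, expressed as continuous straight MBP fiber length per Olig2+ nucleus, was normalised to 0.1 % DMSO as 0 and a 1 µM positive control as 100. The cultures were primary E18 rat cortical co-cultures dissociated with papain and plated at 20,000 cells/well on poly-d-lysine/laminin-coated 96-well plates. They received library compounds at 1 or 5 µM in myelination medium between DIV5 and DIV13. Analysis covered four 10X fields per well in duplicate wells after 4 % paraformaldehyde fixation and immunostaining for MBP and Olig2 with DAPI.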

myelination, inactive:
Nc1nc2ccc(OC(F)(F)F)cc2s1 [Riluzole] -52.5, N[C@@H](Cc1cc(I)c(Oc2ccc(O)c(I)c2)c(I)c1)C(=O)O [Triiodothyronine] 24.8, CCCC1O[C@@H]2C[C@H]3[C@@H]4CCC5=CC(=O)C=C[C@]5(C)[C@H]4[C@@H](O)C[C@]3(C)[C@]2(C(=O)CO)O1 (some centres undefined) [Budesonide] -18.8, COc1c(N2CCNC(C)C2)c(F)cc2c(=O)c(C(=O)O)cn(C3CC3)c12 (centres undefined) [Gatifloxacin] -14.2, OC(CCN1CCCCC1)(c1ccccc1)C1CCCCC1 (centres undefined) [Trihexyphenidyl] -15.2, COCCCC/C(=N\OCCN)c1ccc(C(F)(F)F)cc1 [Fluvoxamine] -9.1, Cc1ncc([N+](=O)[O-])n1CC(C)O (centres undefined) [Secnidazole] -18.7, CO[C@H]1/C=C/O[C@@]2(C)Oc3c(C)c(O)c4c(O)c(c(/C=N/N5CCN(C)CC5)c(O)c4c3C2=O)NC(=O)/C(C)=C\C=C\[C@H](C)[C@H](O)[C@@H](C)[C@@H](O)[C@@H](C)[C@H](OC(C)=O)[C@@H]1C [Rifampicin] -2.96, CNC(=N)NCCC[C@H](N)C(=O)O -9.76, CCOC(=O)[C@H](CCc1ccccc1)N[C@@H](C)C(=O)N1Cc2ccccc2C[C@H]1C(=O)O [Quinapril] -6.78, Cc1[nH]c(=O)c(C#N)cc1-c1ccncc1 [Milrinone] -15.7, C=C1/C(=C\C=C2/CCC[C@]3(C)[C@@H]([C@H](C)/C=C/[C@@H](O)C4CC4)CC[C@@H]23)C[C@@H](O)C[C@@H]1O [Calcipotriene] -82.7, CC(C)(C)NCC(O)c1cc(O)cc(O)c1 (centres undefined) [Terbutaline] -16.6, OC[C@H]1O[C@@H](Oc2cc(O)cc(/C=C/c3ccc(O)cc3)c2)[C@H](O)[C@@H](O)[C@@H]1O [Polydatin] -3.53, COC(=O)C1=C(C)NC(C)=C(C(=O)OC)C1c1ccccc1[N+](=O)[O-] [Nifedipine] 10, CS(=O)(=O)OCCCCOS(C)(=O)=O [Busulfan] 46.7, CC(=O)[C@H]1CC[C@H]2[C@@H]3CCC4=CC(=O)CC[C@]4(C)[C@H]3CC[C@]12C [Progesterone] -38.4, CN(C)CCOC(C)(c1ccccc1)c1ccccn1 (centres undefined) [Doxylamine] -5.08, C#C[C@]1(O)CC[C@H]2[C@@H]3[C@H](C)CC4=C(CCC(=O)C4)[C@H]3CC[C@@]21C [Tibolone] -13.2, CCCC(CCC)C(=O)O [Valproic Acid] -3.27, COc1ccnc(C[S+]([O-])c2nc3cc(OC(F)F)ccc3[nH]2)c1OC (centres undefined) [Pantoprazole] 1.97, Nc1nc(=O)c2nc(CNc3ccc(C(=O)N[C@@H](CCC(=O)O)C(=O)O)cc3)cnc2[nH]1 [Folic acid] -17.3, CC(=O)O[C@]1(C(C)=O)CC[C@H]2[C@@H]3C=C(C)C4=CC(=O)CC[C@]4(C)[C@H]3CC[C@@]21C [Megestrol acetate] -31.3, CC(CN1c2ccccc2Sc2ccccc21)N(C)C (centres undefined) [Promethazine] -4.26
